Results filed as inconclusive are left out. Entries that show only a call come without a potency. Active and inactive are the calls of the source. Calls follow the shape of the dose curve; as a rule, active = well fitted cell-killing curve with a large enough effect in the repeat runs; inconclusive = weak or mixed curves; inactive = flat fitted curve, though single readings scatter.
Experiment: qHTS assay to identify small molecule antagonists of the estrogen receptor beta (ER-beta) signaling pathway - cell viability counter screen (AID 1259382); also: nearly all actives have a fitted effect of over 55% in size
Conditions: ER-beta-UAS-bla HEK293T viability, CellTiter-Glo luminescence, 16 h; series mostly up to 92.4 µM
Text: U.S. Tox21 Program National Center for Advancing Translational Sciences [NCATS] NIH Chemical Genomics Center [NCGC] U.S. Environmental Protection Agency [EPA] National Institutes of Environmental Health Sciences [NIEHS] National Toxicology Program [NTP] U.S. Food and Drug Administration [FDA] Tox21 Assay Overview: Estrogen receptor (ER), a nuclear hormone receptor, plays an important role in development, metabolic homeostasis and reproduction. Two subtypes of ER, ER-alpha and ER-beta, have similar expression patterns with some uniqueness in both types. Endocrine disrupting chemicals (EDCs) and their interactions with steroid hormone receptors like ER causes disruption of normal endocrine function. To identify the compounds that inhibit ER signaling, an ER-beta-UAS-bla GripTite cell line (Life Technologies, Madison, WI, USA) containing a beta-lactamase reporter gene under the control of an UAS response element was used to screen Tox21 10K compound library. The cytotoxicity of the Tox21 compound library against the ER-beta-bla cell line was tested in parallel by measuring the cell viability using CellTiter-Glo assay in the same wells.
Tox21 Assay Protocol Summary: ER-beta-UAS-bla HEK293T cells were dispensed at 2,000 cells/4 uL of assay medium containing 2% charcoal stripped FBS per well into black wall/clear-bottom 1536-well plates using a Multidrop Combi (ThermoFisher Scientific, Waltham, MA) dispenser. After the assay plates were incubated at a 37C and 5% CO2 for 6 hr, 23 nL of compounds dissolved in DMSO, positive controls or DMSO only was transferred to the assay plate by a Pintool station (Kalypsys, San Diego, CA), followed by addition of 1 uL (1nM as final concentration) of 17-beta-estradiol (E2) in assay medium using a Flying Reagent Dispenser (FRD, Aurora Discovery, San Diego, CA). The plates were incubated at 37C and 5% CO2 for 16 hr. Then 1 uL of LiveBLAzer B/G FRET substrate was added using a Flying Reagent Dispenser, the plates were incubated at room temperature for 2 hours, and fluorescence intensity was measured by an Envision plate reader (PerkinElmer, Shelton, CT). For cell viability readout that measures cytotoxicity, 4 uL/well of CellTiter-Glo reagent was added into the assay plates using a FRD. After 30 min incubation at room temperature, the luminescence intensity in the plates was measured using a ViewLux (PerkinElmer) plate reader.
Potency is read from the fitted curve at half-maximal effect.

Compound | Potency
CCN(CC)C(=S)S | 12.1 µM (active)
CC[N+]1(CC)CCC(OC(=O)C(O)(c2ccccc2)c2ccccc2)C1 (stereo not given) | inactive
CC(C)c1c(CN(C)C(C)Cc2ccccc2)n(C)n(-c2ccccc2)c1=O (stereo not given) | inactive
CCN(CC)CCc1c[nH]c2ccccc12 | inactive
CCn1cc[n+](C)c1 (tested in a mixture with another compound) | inactive
BrCCCBr | inactive
CCCCC(CC)COC(=O)OOC(C)(C)C (stereo not given) | inactive
O=C(Nc1ccc(F)cc1F)c1cccnc1Oc1cccc(C(F)(F)F)c1 | inactive
CSSC | inactive
C[C@H]1[C@H](c2ccc(Cl)cc2)SC(=O)N1C(=O)NC1CCCCC1 | inactive
Cc1cnc2c(C(=O)O)c(Cl)ccc2c1 | inactive
c1ccc2nc(N3CCNCC3)ccc2c1 | inactive
O=P(Cl)(Cl)Cl | inactive
CO/N=C(\C(=O)OC)c1ccccc1CO/N=C(\C)c1cccc(C(F)(F)F)c1 | inactive
BrCC(Br)(Br)Br | inactive
[Cl-].[Cl-].[Cl-].[Yb+3] | inactive
CN1C2CCC(C)(C)C1CC(OC(=O)C(O)(c1cccs1)c1cccs1)C2 (stereo not given) | inactive
[Cl-].[Cl-].[Sn+2] | inactive
Nc1nc(N)c(N)c(N)n1 | inactive
CC1CN1 (stereo not given) | inactive

Compound | Potency
OCC(Br)CBr (stereo not given) | inactive
C[N+]1(C)[C@@H]2CC[C@H]1CC(OC(=O)C(CO)c1ccccc1)C2 (stereo not given in full) | inactive
COc1ccc2c(c1OC)C(=O)O[C@@H]2[C@H]1c2cc3c(cc2CCN1C)OCO3 | inactive
CC(=O)[O-].CC(=O)[O-].CC(=O)[O-].[Cr+3] | inactive
Oc1ccc(Cl)c(Cl)c1 | inactive
CCC(OC(C)=O)C(CC(C)NC)(c1ccccc1)c1ccccc1 (stereo not given) | 54.9 µM (active)
CC(Cc1ccc2c(c1)OCO2)NO (stereo not given) | inactive
O=[N+]([O-])C(Br)Br | inactive
[Cl][Hg][c]1ccccc1 | 3.06 µM (active)
Cc1ccc2cc3c(ccc4ccccc43)c3c2c1CC3 | inactive
[O]=[Cr][O][Cr]=[O] | inactive
Nc1cc(Cl)ccc1Cl | inactive
Clc1ccc(C(Cl)(Cl)Cl)cc1Cl | inactive
COc1ccc2c3c1O[C@H]1[C@H](O)CC[C@H]4[C@@H](C2)N(C)CC[C@@]341 | inactive
CCCCON=O | inactive
O=[N+]([O-])c1ccc(CCl)cc1 | inactive
CC(=O)[O-].CC(=O)[O-].O.O.O.[Pb+2] | inactive
ClC1=C(Cl)[C@]2(Cl)[C@@H]3[C@H]4C[C@H]([C@@H]5O[C@H]45)[C@@H]3[C@@]1(Cl)C2(Cl)Cl | inactive
CC(C)NCC(O)c1ccccc1Cl (stereo not given) | inactive
CC(C)C(Nc1ccc(C(F)(F)F)cc1Cl)C(=O)OC(C#N)c1cccc(Oc2ccccc2)c1 (stereo not given) | inactive

Source: PubChem BioAssay (Tox21)
